From PubChem BioAssay AID2685 (National Center for Advancing Translational Sciences (NCATS), 2010)
The campaign covered roughly 320,000 compounds. About 2,100 (0.66%) were called active. Another 53% or so got no clear call; they are omitted. Calls come from the whole dose curve; as a rule, active = well fitted inhibition curve with a large enough effect in the signal ratio, with a control signal flat (not every such curve was filed as active); inconclusive = small, poorly fitted or top-dose-only effect, or effect the other way, or a change in a side signal; inactive = flat fitted curve, though single readings scatter; the % refers to the signal ratio. For the sample, actives were picked, then their nearest neighbours and some compounds at random.

Test: qHTS Assay for Lipid Storage Modulators in Drosophila S3 Cells;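 for cell number change: cells counted by Cell Tracker Red CMTPX staining in the red channel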; for lipid storage change, negative = inhibition: % is set by controls: 0 for no effect and ±100 for the full control effect
Conditions: BODIPY lipid droplet fluorescence, 18-24 h, cells fed with added oleic acid; cell number change: measured here: cell count max response; series mostly up to 46.1 µM
Summary of the method: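 Drosophila S3 cells loaded with oleic acid (400 uM, as added) and compounds at several concentrations; lipid droplets imaged by 488-nm laser-scanning cytometry, 500–530 nm intensity and object ratio to cell channel. Percent activity normalized to 20 uM Triacsin C.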
Potency is the fitted concentration of half-maximal effect.

**Q.** Which results are given for `Cc1ccc(N(C)S(=O)(=O)c2cccc(C(=O)NCC(c3ccco3)N3CCCC3)c2)cc1` (stereo unspecified)?
**A.** Potency: 7.31 µM (active); cell number change: -25.8%

**Q.** With `C/C(=N\NC(=O)c1c(C)nc2ccccn12)c1ccco1` as the molecule, how does the Potency read?
**A.** Its Potency is “inactive”.

**Q.** What about the cell number change of the same molecule?
**A.** The cell number change was -20.6%.

**Q.** What does the source list for `COc1ccccc1NC(=O)c1ccc(NC(=O)CSc2ncn[nH]2)cc1`?
**A.** Potency: inactive; cell number change: -3.32%

**Q.** For `Cc1ccccc1CN1CCNC1=O`, which Potency is on record?
**A.** The Potency was “inactive”.

**Q.** What does the source list for `CC(NC(=O)c1ccc(Br)cc1)C(=O)NC1=NCCS1` (stereo unspecified)?
**A.** cell number change: 5.62%; lipid storage change, negative = inhibition: -5.54% [at 9.22 µM] (inactive)

**Q.** Which Potency does the source give for `Cc1cc(C)c2c(=O)cc(C(F)(F)F)oc2n1` here?
**A.** The Potency was “inactive”.

**Q.** What about the cell number change of the same molecule?
**A.** The cell number change was 15.1%.

**Q.** For `O=C(Nc1ccc(Cl)cn1)c1cccc(S(=O)(=O)N2CCCCC2)c1`, which Potency is on record?
**A.** Its Potency is “inactive”.

**Q.** What about the cell number change of the same molecule?
**A.** The cell number change was 14.3%.

**Q.** What does the source list for `O=C(Nc1nccs1)c1ccc(-c2ccc(F)cc2)o1`?
**A.** Potency: inactive; cell number change: 0.674%

**Q.** What does the source list for `O=C1C(=O)N(CCCN2CCOCC2)C(c2ccc(F)cc2)/C1=C(\O)c1ccc2c(c1)OCCO2` (stereo unspecified)?
**A.** Potency: inactive; cell number change: -2.36%

**Q.** What does the source list for `COc1ccccc1/C=C/C1(C(=O)NC2CCCC2)CC(=O)N1c1ccc(F)cc1` (stereo unspecified)?
**A.** Potency: inactive; cell number change: -14.3%

**Q.** What does the source list for `Cc1ccc(/C=C2\S/C(=N/S(=O)(=O)c3cccs3)NC2=O)cc1`?
**A.** Potency: inactive; cell number change: 3.91%

**Q.** With `C=CCNc1nc2c(c(=O)[nH]c(=O)n2C)n1CC(O)COc1ccc2ccccc2c1` (stereo unspecified) as the molecule, how does the Potency read?
**A.** Its Potency is “inactive”.

**Q.** What about the cell number change of the same molecule?
**A.** Its cell number change is -2.59%.

**Q.** What does the source list for `N/C(=N\OC(=O)c1ccc([N+](=O)[O-])cc1)c1ccc(Br)cc1`?
**A.** Potency: inactive; cell number change: 19%

**Q.** Which results are given for `Cc1onc(-c2ccccc2)c1C(=O)N/N=C/c1ccc(Br)cc1`?
**A.** Potency: inactive; cell number change: 8.96%

**Q.** Which Potency does the source give for `O=[N+]([O-])c1ccccc1/C=N/N1CCN(Cc2ccccc2)CC1` here?
**A.** Its Potency is 1.3 µM (active).

**Q.** And the cell number change?
**A.** Its cell number change is -5.28%.

**Q.** What does the source list for `COC(=O)C1C2C=CC3(CN(C(C)c4ccc(OC)cc4)C(=O)C13)O2` (stereo unspecified)?
**A.** Potency: 16.4 µM (active); cell number change: -5.31%

**Q.** For `CCCCC1CCC(C(=O)N(C)CC(=O)Nc2cccc(F)c2)CC1` (stereo unspecified), which Potency is on record?
**A.** Its Potency is 0.651 µM (active).

**Q.** What about the cell number change of the same molecule?
**A.** The cell number change was 20.8%.

**Q.** Which results are given for `COCCNc1nnc(Cc2ccc(Cl)cc2)c(=O)[nH]1`?
**A.** Potency: inactive; cell number change: -0.278%

**Q.** For `CN(C)CCn1c2ccccc2c2nc3ccc([N+](=O)[O-])cc3cc21`, which Potency is on record?
**A.** Its Potency is 7.31 µM (active).

**Q.** And the cell number change?
**A.** Its cell number change is -46.5%.

**Q.** With `O=C(Nc1cccc(C(=O)O)c1)/C(=C\c1ccco1)NC(=O)c1ccccc1` as the molecule, how does the Potency read?
**A.** The Potency was “inactive”.

**Q.** What about the cell number change of the same molecule?
**A.** The cell number change was 13%.

**Q.** What does the source list for `O=C(NCCc1ccc(Cl)cc1)Nc1ccc(F)cc1`?
**A.** Potency: inactive; cell number change: -2.02%

**Q.** With `CN(c1ccccc1)S(=O)(=O)c1ccc(C(=O)NCc2ccccc2F)cc1` as the molecule, how does the Potency read?
**A.** The Potency was 13 µM (active).

**Q.** What about the cell number change of the same molecule?
**A.** Its cell number change is -21.4%.

**Q.** For `COc1ccc(CC(=O)OCC(=O)Nc2ccc3c(c2)OCCO3)cc1OC`, which Potency is on record?
**A.** Its Potency is “inactive”.

**Q.** What about the cell number change of the same molecule?
**A.** The cell number change was 3.44%.

**Q.** What does the source list for `Cc1ccc(N=Nc2ccc(C)cc2NC(=O)Nc2ccccc2F)cc1`?
**A.** Potency: inactive; cell number change: 4.52%

**Q.** Which results are given for `O=C(CN1C(=O)C2C3CCC(C3)C2C1=O)OCC(=O)c1cccc([N+](=O)[O-])c1` (stereo unspecified)?
**A.** Potency: inactive; cell number change: 2.72%

**Q.** Which Potency does the source give for `COc1ccc(OC)c(C(=O)COC(=O)C(CCSC)NC(=O)COc2ccccc2)c1` (stereo unspecified) here?
**A.** The Potency was “inactive”.

**Q.** Which Potency does the source give for `COc1ccc(CC(=O)Nc2ccc(-c3noc(-c4ccc(Cl)cc4)n3)cc2)cc1` here?
**A.** Its Potency is “inactive”.

**Q.** What about the cell number change of the same molecule?
**A.** The cell number change was -6.7%.

**Q.** With `O=C1c2cccc3cccc(c23)C(=O)N1CC1CCN(S(=O)(=O)c2ccc(F)cc2)CC1` as the molecule, how does the Potency read?
**A.** Its Potency is “inactive”.

**Q.** And the cell number change?
**A.** The cell number change was 1.3%.

**Q.** With `COc1ccc(S(=O)(=O)N(C(=O)c2ccncc2)c2ccc(OC(=O)c3ccncc3)cc2)cc1` as the molecule, how does the Potency read?
**A.** Its Potency is “inactive”.

**Q.** What about the cell number change of the same molecule?
**A.** Its cell number change is -3.33%.

**Q.** For `O=C1c2ccccc2-c2c1cccc2C(=O)N(CCO)CCO`, which Potency is on record?
**A.** The Potency was 25.9 µM (active).

**Q.** What about the cell number change of the same molecule?
**A.** Its cell number change is -9.84%.

**Q.** For `CC(C)Cn1c(/C=N/Nc2nc3ccccc3[nH]2)nc2ccccc21`, which Potency is on record?
**A.** Its Potency is “inactive”.

**Q.** And the cell number change?
**A.** The cell number change was -7.46%.

**Q.** Which Potency does the source give for `c1ccc(OCc2nc3c4c(ncn3n2)-c2ccccc2CC42CCCC2)cc1` here?
**A.** Its Potency is “inactive”.

**Q.** What about the cell number change of the same molecule?
**A.** Its cell number change is -10.9%.

**Q.** For `O=C(/C=C/c1ccccc1)NC(NC(=S)Nc1cccc(O)c1)C(Cl)(Cl)Cl` (stereo unspecified), which Potency is on record?
**A.** Its Potency is “inactive”.

**Q.** And the cell number change?
**A.** The cell number change was 11.8%.

**Q.** What does the source list for `COc1ccc(/C=N/Nc2nc(-c3cccnc3)nc3ccccc23)cc1OC`?
**A.** Potency: inactive; cell number change: -0.944%

**Q.** With `O=C(CSc1nc2ccc([N+](=O)[O-])cc2[nH]1)NC1CCCC1` as the molecule, how does the Potency read?
**A.** Its Potency is “inactive”.

**Q.** What about the cell number change of the same molecule?
**A.** The cell number change was 16%.

**Q.** What does the source list for `CC(=O)Nc1cccc(NC(=O)C(C)N2c3cccc4cccc(c34)S2(=O)=O)c1` (stereo unspecified)?
**A.** Potency: inactive; cell number change: 20.8%

**Q.** Which Potency does the source give for `Cc1cccc(N2CCN(C(=O)C(NS(=O)(=O)c3cccs3)c3ccccc3)CC2)c1C` (stereo unspecified) here?
**A.** Its Potency is “inactive”.

**Q.** What about the cell number change of the same molecule?
**A.** Its cell number change is -2.06%.

**Q.** Which Potency does the source give for `Cc1nn(-c2ccccc2)c(Cl)c1C(=O)N1CCN(c2ncnc3c2cnn3-c2ccccc2)CC1` here?
**A.** Its Potency is 7.31 µM (active).

**Q.** And the cell number change?
**A.** Its cell number change is -25.9%.

**Q.** For `O=C1NC(=S)S/C1=C\C=C\c1ccc([N+](=O)[O-])o1`, which Potency is on record?
**A.** The Potency was 6.51 µM (active).

**Q.** And the cell number change?
**A.** The cell number change was -18.3%.

**Q.** With `CCOCCCNC(=O)c1oc2ccc(S(=O)(=O)N3CCOCC3)cc2c1C` as the molecule, how does the Potency read?
**A.** Its Potency is 18.4 µM (active).

**Q.** With `CCN1CCN(C(=O)CNC(=O)c2nn(-c3ccc(OC)cc3)c(=O)c3ccccc23)CC1` as the molecule, how does the Potency read?
**A.** Its Potency is “inactive”.

**Q.** And the cell number change?
**A.** The cell number change was 8.11%.

**Q.** With `CN(C)CCCN(C(=O)COc1ccccc1)c1nc2ccc(F)cc2s1` as the molecule, how does the Potency read?
**A.** Its Potency is “inactive”.

**Q.** What about the cell number change of the same molecule?
**A.** Its cell number change is -15.9%.

**Q.** Which results are given for `O=C(CS(=O)CC(=O)N(CC(=O)NC1CCCC1)c1ccc2c(c1)OCCO2)Nc1ccc(F)cc1` (stereo unspecified)?
**A.** Potency: inactive; cell number change: 11.4%

**Q.** Which Potency does the source give for `CC(=O)NC(c1ccc(C(C)C)cc1)c1ccc2cccnc2c1O` (stereo unspecified) here?
**A.** Its Potency is “inactive”.

**Q.** With `CCOc1cc(C(=S)N2CCN(C)CC2)ccc1OCC(=O)N1CCOCC1` as the molecule, how does the Potency read?
**A.** The Potency was “inactive”.

**Q.** And the cell number change?
**A.** Its cell number change is -0.877%.
